# Measured values published in US20110177501, “BIOSENSOR FOR DETECTION AND VISUALISATION OF SINGLE-STRANDED DNA” (MEDICAL RESEARCH COUNCIL, published 2011).
# Molecular target: 6-IATR-E. coli SSB (G26C) (Escherichia coli, UniProt P0AGE0 SEQ:1-177, G26C)
# Assay: competition; stated only as similar result to IDCC-G26C
# Conditions: tags: 6-IATR label on Cys26; chain copies: 4 (stated, tetramer); ssDNA
sequence,measurement,value
TTTTTTTTTTTTTTTTTTTTTTTTTTTTTTTTTTTTTTTTTTTTTTTTTTTTTTTTTTTTTTTTTTTTTT,binding signal,~28 fold Kd vs unlabeled SSB
